{
  "source": "PubChem BioAssay (NCI)",
  "note": "Compounds without any hit were thinned out: in the full panel of roughly 83,000, 20% have a hit.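 Negative percent growth values reflect cell death: -40 means 40% of the cells present at the start died, and -100 means all died.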 Unmarked numbers belong to inactive results. The source made the active and inactive calls. How the source made its calls: active means growth percent below 10; inactive means the rest.",
  "data": [
    {"system": "HL-60(TB) leukemia", "test": "NCI-60 one-dose screen, 48 h (100 = growth as untreated, 0 = no growth, -100 = all killed)", "settings": "10 µM unless noted", "values": [
      {"compound": "COc1ccc(/C=C/C=C\\C(=O)c2ccc(-n3ccnc3)cc2)cc1", "growth": "66.9%"},
      {"compound": "CCCc1nc(C(C)(C)O)c(C(=O)O)n1Cc1ccc(-c2ccccc2-c2nn[nH]n2)cc1", "growth": "107%"},
      {"compound": "COC(=O)c1oc2c(C(=O)/C=C/c3ccc(OC)cc3)c(OCCN3CCOCC3)ccc2c1C", "growth": "-24.1% (active)"},
      {"compound": "CC(C)CCC[C@@H](C)[C@H]1CCC2C3=CCn4c(=O)ccc(=O)n4C3CC[C@@]21C", "note": "(stereo not given in full)", "growth": "-43.3% (active)"},
      {"compound": "CC(=O)N[C@H](C(=O)N[C@@H](CCCNC(=N)N)C(=O)N[C@@H](CCCCN)C(=O)N[C@@H](CCCNC(=N)N)C(=O)NC(C(=O)N[C@@H](CC(C)C)C(=O)N[C@@H](CCCNC(=N)N)C(=O)N[C@@]1(C)CCC/C=C\\CCC[C@@](C)(C(=O)N[C@@H](CCCNC(=N)N)C(=O)N[C@@H](CCC(=O)O)C(=O)N[C@@H](CC(C)C)C(=O)N[C@H](C(=O)N[C@@H](CCC(=O)O)C(N)=O)C(C)C)NC(=O)[C@H](CCC(N)=O)NC(=O)[C@H](CC(C)C)NC(=O)[C@H](CC(C)C)NC1=O)[C@@H](C)O)C(C)C", "note": "(stereo not given in full)", "growth": "-41% (active)"},
      {"compound": "CCOC(=O)c1ccccc1OC(=O)NNc1ccccc1", "growth": "-7.77% (active)"},
      {"compound": "C#CC(F)(F)[C@]1(O)CC[C@H]2[C@@H]3CCC4=CC(=O)CCC4=C3[C@@H](c3ccc(C4CC4)cc3)C[C@@]21C", "growth": "-61.1% (active)"},
      {"compound": "C=CN(C)S(C)(=O)=O", "growth": "5.83% (active)"},
      {"compound": "CCCCCCCCN(CCCCCCCC)CC(O)c1cc(-c2ccccc2)nc2ccc(OC)cc12", "note": "(stereo not given)", "growth": "-28.4% (active)"},
      {"compound": "CCCN1CN2C(=O)N3CN(CCC)CN4C(=S)N(C1)C2C34", "note": "(stereo not given)", "growth": "95%"},
      {"compound": "Cn1c2ccccc2c2ssc(=S)c21", "growth": "43.5%"},
      {"compound": "C1=CC2=CC=C3C=CC=C4C(c5nc6c7ccccc7c7ccccc7c6[nH]5)=CC(=C1)C2C34", "note": "(stereo not given)", "growth": "111%"},
      {"compound": "O=S(=O)(NCCCNc1nccc(-c2c(-c3cccc(O)c3)nc3occn23)n1)c1ccc(Br)cc1", "growth": "69.7%"},
      {"compound": "Nc1ncnc2c1N=C(c1ccc3c(c1)OCO3)CC(c1cccc(Nc3ccnc4cc(C(F)(F)F)ccc34)c1)N2", "note": "(stereo not given)", "growth": "92.9%"},
      {"compound": "Clc1ccc2c(c1)C(Br)c1cc(Cl)cc(Cl)c1-2", "note": "(stereo not given)", "growth": "81.3%"},
      {"compound": "N#Cc1c(-c2ccc(Cl)cc2)n(O)c2ccccc12", "growth": "-0.349% (active)"},
      {"compound": "COc1cc2nc(N3CCCC3)nc(NCCc3ccccc3)c2cc1OC", "growth": "-53.6% (active)"},
      {"compound": "CCOC1(OCC)OC(c2ccccc2)=C(C#N)C(/C=C\\c2ccccc2)C1(OCC)OCC", "note": "(stereo not given)", "growth": "80.1%"},
      {"compound": "COc1cc2oc(-c3ccc(NC(=O)c4ccccc4)cc3)cc(=O)c2c(OC)c1OC", "growth": "100%"},
      {"compound": "C=CCNC(=O)Cc1c(-c2ccc(OC)cc2)oc2c(OC)c3c(c(OC)c12)OCO3", "growth": "102%"},
      {"compound": "O=S1(=O)OC(c2ccc(O)c(Cl)c2)(c2ccc(O)c(Cl)c2)c2ccccc21", "growth": "109%"},
      {"compound": "O=C(c1ccc(Cl)cc1)N1CCCCC1", "growth": "98.7%"},
      {"compound": "CC(Cl)(CCl)CS(=O)(=O)c1ccc(Cl)cc1", "note": "(stereo not given)", "growth": "87.2%"},
      {"compound": "COc1ccc(OC)c(-c2c(C#N)c(-c3ccc(Cl)cc3)nc3c2c(-c2ccccc2)nn3-c2ccccc2)c1", "growth": "99%"},
      {"compound": "Cc1cccc(Oc2ccc(Nc3ncnc4ccc(NC(=O)CN(C)C)cc34)cc2Cl)c1", "growth": "-48% (active)"}
    ]}
  ]
}
